Data published in ChEMBL document CHEMBL4888484, “Replenishing the malaria drug discovery pipeline: Screening and hit evaluation of the MMV Hit Generation Library 1 (HGL1) against asexual blood stage Plasmodium falciparum ,using a nano luciferase reporter read-out” (2022).
Screen size: about 150,000 compounds; about 540 (0.36%) showed an effect of 50% or more. For the sample, strong results were picked, then their nearest neighbours and some compounds at random.

Each molecule was assayed on Plasmodium falciparum (assay: Primary screen in NF54 nanoGlo assay, in single point, at 2uM, 72h; a lower Z score goes with more inhibition). Conditions: timepoint 72 hour.
Format: functional, Erythrocyte
In the case of `c1ccc(-c2noc(C3CCN(c4ccc5nncn5n4)CC3)n2)nc1`, the “% Inhibition” value is reported as -18% and the Z score is reported as 2.08. With `Cc1cc(C)nc(NC[C@H](O)COc2ccc(F)cc2)n1` the “% Inhibition” value was 5% and the Z score was -0.6. In the case of `COc1ccc(S(=O)(=O)N2CCC(c3cc(N)on3)CC2)cc1Cl`, the “% Inhibition” value is reported as 57% and the Z score is reported as -3.68. For `O=C(Nc1c(C(=O)Nc2ccc(F)c(F)c2)oc2ccccc12)c1cc2ccccc2o1`, the “% Inhibition” value was -13% and the Z score was 2.46. `Cc1ccc[n+](CC2OCc3ccccc3CO2)c1` was tested, and the “% Inhibition” value was 5% and the Z score was -0.68. `Nc1nnc(N[C@H]2COc3ccccc32)[nH]1` was tested, and the “% Inhibition” value was 0% and the Z score was 0.03. For `C[C@H](Nc1nc(N2CCCCC2)nc2ccccc12)c1ccccc1`, the “% Inhibition” value was 40% and the Z score was -5.78. With `Cc1ccc2c(c1)c1c(n2CCc2ccncc2)CCCN(C)C1` the “% Inhibition” value was 4% and the Z score was -0.46. For `COc1ccc2nc(O)c(CCC(=O)N3CCCC3)cc2c1`, the “% Inhibition” value was -20% and the Z score was 3.74. `COc1ccc(C(=O)CN2C=CCC=C2c2nc(-c3ccc(Cl)cc3)cs2)cc1` was tested, and the “% Inhibition” value was 75% and the Z score was -6.73. For `Cc1noc(C)c1S(=O)(=O)Nc1ccc2c(c1)OC1(CCCC1)O2`, the “% Inhibition” value was 5% and the Z score was -0.73. `CCCCc1ccc(-n2c(NS(=O)(=O)c3ccc(Cl)cc3)c(S(=O)(=O)c3ccc(C)cc3)c3nc4ccccc4nc32)cc1` was tested, and the “% Inhibition” value was 4% and the Z score was -0.41. For `CN1C[C@@H](N)C[C@H]1c1nc(COc2ccc(F)cc2)nn1CC(F)(F)F`, the “% Inhibition” value was 1% and the Z score was -0.2. For `CN(C)c1nc2cc(NC(=O)Cc3noc4ccccc34)ccc2o1`, the “% Inhibition” value was -15% and the Z score was 2.38. In the case of `COc1ccccc1CNC(=O)c1cc(C)nc2c(-c3ccc(C)cc3)cccc12`, the “% Inhibition” value is reported as 12% and the Z score is reported as -1.38. For `Cc1ccc(O)c(CNCC2(c3ccccc3Cl)CCOCC2)n1`, the “% Inhibition” value was 98% and the Z score was -10.48. `CCOC(=O)c1nsc(Cl)c1Cl` was tested, and the “% Inhibition” value was 4% and the Z score was -0.44. In the case of `COc1ccnc(-c2cc(O)cc(CC[C@H]3CCCCN3)c2)n1`, the “% Inhibition” value is reported as -4% and the Z score is reported as 0.49. `Cc1ccc2c(C(=O)N3CCCCC3)cc(-c3cncnc3)nc2c1C` was tested, and the “% Inhibition” value was 3% and the Z score was -0.37. `Fc1cccnc1N1CCOC2(CCC2)C1` was tested, and the “% Inhibition” value was -15% and the Z score was 1.72. For `CN(C)c1noc(CN2CCc3ccc(F)cc3C2)n1`, the “% Inhibition” value was 51% and the Z score was -2.97. For `COc1cccc2c1Oc1c(c(=O)n(-c3ccccc3)n1CC(=O)Nc1cccc(F)c1)C2`, the “% Inhibition” value was -19% and the Z score was 1.9. For `O=C(NCCOc1ccccc1)NCCOc1ccccc1`, the “% Inhibition” value was 1% and the Z score was -0.22. With `O=C(CN1C(=O)c2ccccc2C1=O)NC1CCN(Cc2ccccc2)CC1` the “% Inhibition” value was 4% and the Z score was -0.5. For `CC1=NN(c2ccccc2)C(=O)C12Cc1ccc(Cl)cc1N1CCCCC12` (centres undefined), the “% Inhibition” value was 8% and the Z score was -1.22. `CCOC(=O)c1cn(CC2CCCCC2)c2nc(C)ccc2c1=O` was tested, and the “% Inhibition” value was 23% and the Z score was -2.66. `COc1ccc(N2CCN(Cc3ccc(-c4ccccc4)cc3)CC2)cc1` was tested, and the “% Inhibition” value was 5% and the Z score was -1. For `COc1ccc(-c2csc(-c3nc(-c4cccc(Cl)c4)cs3)n2)cc1`, the “% Inhibition” value was -13% and the Z score was 1.47. With `CCc1nc(C)c(C(=O)N(C)Cc2csc(-c3ccccc3)n2)s1` the “% Inhibition” value was -4% and the Z score was 0.61. `Cc1nnc(CN(C)Cc2c[nH]cn2)s1` was tested, and the “% Inhibition” value was 4% and the Z score was -0.58. With `O=C(NC1CC1c1ccc(F)cc1)N1CCN(c2ccccc2O)CC1` (centres undefined) the “% Inhibition” value was -7% and the Z score was 1.5. In the case of `COc1ccc(C[C@@]2(CCC(=O)N3CCCCC3)CCC(=O)N2)cc1`, the “% Inhibition” value is reported as 4% and the Z score is reported as -0.58. In the case of `COc1ccc(C2CN(Cc3ccccn3)CC2CN(Cc2ccc(F)cc2)C(C)=O)cc1` (centres undefined), the “% Inhibition” value is reported as 15% and the Z score is reported as -1.72. With `Cc1cccc(CN(Cc2cccc(C)n2)C[C@H]2CCCCO2)n1` the “% Inhibition” value was 90% and the Z score was -9.86. With `COc1ccc2cc1Oc1cccc(c1)CO[C@H]1CCN(C(=O)CN3CCC(O)CC3)C[C@H]1NC(=O)CC2` the “% Inhibition” value was -23% and the Z score was 2.88. With `Cc1ccc(C2=C[C@@H](c3ccc(Cl)cc3)n3nc(NC(=O)c4ccccc4)nc3N2)cc1` the “% Inhibition” value was 84% and the Z score was -8.34. For `CC(C)c1nnc2c3ccccc3nc(N3CCN(C(=O)c4ccc(Cl)cc4)[C@@H](C)C3)n12`, the “% Inhibition” value was -1% and the Z score was 0.12. With `O=C(NC1(c2ncon2)CCOCC1)c1cc2ccccn2c1` the “% Inhibition” value was -4% and the Z score was 0.42. With `CN(C)CC(O)COc1ccc(S(=O)(=O)c2ccc(OCC(O)CN(C)C)c(Cl)c2)cc1Cl` (centres undefined) the “% Inhibition” value was 54% and the Z score was -6.62. `C[C@@]1(C(=O)N2CCN(c3ccccc3F)CC2)Oc2ccccc2NC1=O` was tested, and the “% Inhibition” value was 1% and the Z score was -0.16. With `CCOc1ccc(Cl)cc1-c1cc(C)n[nH]c1=O` the “% Inhibition” value was -8% and the Z score was 1.52. For `CCN(CC)Cc1cn2ccccc2c1C#N`, the “% Inhibition” value was -12% and the Z score was 1.72. `Cc1csc(Oc2ccc(N)cc2F)n1` was tested, and the “% Inhibition” value was -12% and the Z score was 1.47. With `O=C(Nc1onc2c1CCC2)c1cccc2ccccc12` the “% Inhibition” value was 20% and the Z score was -2.27. For `Cc1ccc(N2C(=O)c3ccccc3[C@@H]2c2c[nH]c3ccccc23)cc1`, the “% Inhibition” value was 63% and the Z score was -5.25. In the case of `Cc1ccc(C(F)(F)C(=O)NCCC(=O)NS(C)(=O)=O)cc1`, the “% Inhibition” value is reported as 57% and the Z score is reported as -7.27. `O=C(Cn1cnc2ccc(Cl)cc2c1=O)NCCCc1ccccc1` was tested, and the “% Inhibition” value was 2% and the Z score was -0.27. With `CCn1c(CN[C@H](c2ccccc2)c2cccs2)nc2cc(S(=O)(=O)N3CCCCC3)ccc21` the “% Inhibition” value was 14% and the Z score was -1.61. `O=C1N[C@H]2C[C@@H](C(=O)NC[C@H]3O[C@H](CCOc4cc(-c5ccccc5)ccc41)CC[C@@H]3O)N(Cc1ccc3c(c1)OCO3)C2` was tested, and the “% Inhibition” value was 51% and the Z score was -1.36. In the case of `COc1cccc(NC(=O)Cc2c(C)nn(-c3nc(-c4ccc(C)cc4)cs3)c2C)c1`, the “% Inhibition” value is reported as -13% and the Z score is reported as 1.45. For `Cc1n(CC(=O)c2ccccc2)c2ccccc2[n+]1CC(=O)c1ccccc1`, the “% Inhibition” value was 59% and the Z score was -12.26. For `CCCCN(C)c1cc([C@H]2C[C@@H](N)C2)nc(N)n1`, the “% Inhibition” value was -3% and the Z score was 0.38. In the case of `O=C(NCCN1CCOCC1)c1c[nH]c2ccc(Cl)cc2c1=O`, the “% Inhibition” value is reported as 1% and the Z score is reported as -0.13. `Cc1ccc(C)c(NC(=O)c2c(Oc3ccc(F)cc3)nc(C)c(Cl)c2C)c1` was tested, and the “% Inhibition” value was -8% and the Z score was 1.01. In the case of `Cc1nccn1CCNC(=O)c1cc2cccc(Cl)c2n1C`, the “% Inhibition” value is reported as -16% and the Z score is reported as 1.43. In the case of `CC(NCc1ccc(Br)c2cccnc12)C1CCOC1` (centres undefined), the “% Inhibition” value is reported as -5% and the Z score is reported as 0.52. For `COc1nccc2c(NCc3cn(C(C)(C)C)nn3)cccc12`, the “% Inhibition” value was 5% and the Z score was -1. With `Cn1c(N)c(S(=O)(=O)N2CCN(c3ccccc3Cl)CC2)c(=O)n(C)c1=O` the “% Inhibition” value was 59% and the Z score was -11.06. For `CCc1cc(N2CCCO2)nc(-c2ccncc2)n1`, the “% Inhibition” value was 1% and the Z score was -0.06. `Oc1cc(-c2ccc(F)cc2)nn1-c1nc2ccccc2[nH]1` was tested, and the “% Inhibition” value was 36% and the Z score was -4.09. `Cc1c(C)n(CC(O)CNC(C)c2ccccc2)c2c(Cl)cccc12` (centres undefined) was tested, and the “% Inhibition” value was 59% and the Z score was -7.71. For `O=C(Nc1cccc(CNc2ncccn2)c1)c1ccco1`, the “% Inhibition” value was -4% and the Z score was 0.39. `O=C(c1cc(-c2ccco2)n[nH]1)N1CCC(N2CCC(Oc3ccccc3F)CC2)CC1` was tested, and the “% Inhibition” value was 59% and the Z score was -4.88. For `CCn1cnc2c(N3CCC[C@H](c4ccncc4)C3)ncnc21`, the “% Inhibition” value was 76% and the Z score was -10.16. In the case of `Cc1nonc1CC(=O)NCCCn1ccnn1`, the “% Inhibition” value is reported as -4% and the Z score is reported as 0.49. In the case of `O=C(NCCc1ccc(Cl)cc1)c1ccc(Cn2c(=O)[nH]c3ccccc3c2=O)cc1`, the “% Inhibition” value is reported as -9% and the Z score is reported as 1.68. In the case of `Cc1cccc(NCc2ccc(N3N=C(c4ccccc4)C[C@H]3c3ccccc3)cc2)c1`, the “% Inhibition” value is reported as -1% and the Z score is reported as 0.11. With `COc1ccc(-c2cc(C(F)(F)F)nc(-n3nc(-c4cccc(OC)c4)c(Cl)c3-c3cccc(OC)c3)n2)cc1` the “% Inhibition” value was 91% and the Z score was -10.21. `Cn1cnnc1N1CCN(C(=O)NC[C@]2(C)C[C@H]2c2ccccc2)CC1` was tested, and the “% Inhibition” value was -9% and the Z score was 1.79. `Cc1cn2nc(C(=O)NCCc3ccc(S(N)(=O)=O)cc3)cc2c(=O)[nH]1` was tested, and the “% Inhibition” value was -18% and the Z score was 3.38. `Cc1cc(N(C)C)nc(NCCNC(=O)Nc2cccc(F)c2C)n1` was tested, and the “% Inhibition” value was 20% and the Z score was -2.61. In the case of `COC[C@H]1CN(C)CC12CCN(C(=O)Cc1ccc(Cl)cc1)CC2`, the “% Inhibition” value is reported as 9% and the Z score is reported as -1.07. `Cc1cc(-c2cc(O)cc(CC[C@H]3CCCCN3)c2)ccn1` was tested, and the “% Inhibition” value was 84% and the Z score was -8.44. With `O=C(CN1CCN(CC(=O)c2ccccc2)CC1)c1ccccc1` the “% Inhibition” value was 0% and the Z score was -0.02. With `Cn1cc(Cl)cc1C(=O)N1CCN(Cc2ccccc2F)C(=O)C1` the “% Inhibition” value was -2% and the Z score was 0.24. In the case of `CN1CCN(c2nc3c(c(Oc4cccc(F)c4)n2)CN(S(=O)(=O)c2cccc(Cl)c2)CC3)CC1`, the “% Inhibition” value is reported as -5% and the Z score is reported as 0.66. For `Cc1cncc(C(=O)NC[C@@H](CO)Cc2ccc(Cl)cc2)c1`, the “% Inhibition” value was -7% and the Z score was 0.93. For `CC(NCC(O)Cn1c(-c2ccccc2)c(-c2ccccc2)c2ccc3ccccc3c21)c1ccccc1` (centres undefined), the “% Inhibition” value was 88% and the Z score was -10.69. In the case of `COCCC(CNC(C)c1nccnc1C)NC(=O)OC(C)(C)C` (centres undefined), the “% Inhibition” value is reported as -12% and the Z score is reported as 1.51. For `CC(C)C(=O)N[C@@H](N1CCCCCC1)C(Cl)(Cl)Cl`, the “% Inhibition” value was -15% and the Z score was 2.02. For `CC(C)n1ccnc1[C@H]1CCCN(C(=O)c2cnc3c(c2)CCCC3)C1`, the “% Inhibition” value was 3% and the Z score was -0.26. In the case of `O=C(Cc1ccc(N(Cc2ccc(F)cc2)C(=O)c2cccc(F)c2)cc1)NCc1ccccc1`, the “% Inhibition” value is reported as -2% and the Z score is reported as 0.3.
